The values that follow come from ChEMBL document CHEMBL1961873, “Compounds: GSK PKIS; Assays: Nanosyn kinase panel” (2012).

Experiment [1] concerns the target Serine/threonine-protein kinase PAK 6 (Homo sapiens) (UniProt Q9NQU5). To be noted: at 1 µM.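 Note: values are mean percent inhibition of PAK6 kinase.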
Experiment [2] has as its system Tyrosine-protein kinase ABL1 (Homo sapiens), P00519 [E255K]. To be noted: at 0.1 µM.
The test system is the same in experiment [3]. As to conditions: at 1 µM.
Experiment [4] has as its system Tyrosine-protein kinase ABL1 (Homo sapiens), P00519 [H396P]. As to conditions: at 0.1 µM.
For experiment [5] the test system is unchanged. To be noted: at 1 µM.
Experiment [6] relates to Tyrosine-protein kinase ABL1 (Homo sapiens), P00519 [M351T]. To be noted: at 0.1 µM.
Experiment [7] has the same test system. To be noted: at 1 µM.
For experiment [8], the system named is Tyrosine-protein kinase ABL1 (Homo sapiens), P00519 [Q252H]. As to conditions: at 0.1 µM.
Experiment [9] shares this test system. To be noted: at 1 µM.
Experiment [10] has as its system Tyrosine-protein kinase ABL1 (Homo sapiens), P00519 [T315I]. To be noted: at 0.1 µM.
For experiment [11] the test system is unchanged. As to conditions: at 1 µM.
Experiment [12] deals with Tyrosine-protein kinase ABL1 (Homo sapiens), P00519 [Y253F]. To be noted: at 0.1 µM.
Experiment [13] shares this test system. As to conditions: at 1 µM.
The target of experiment [14] is Tyrosine-protein kinase ABL1 (Homo sapiens) (UniProt P00519). To be noted: at 0.1 µM.
Experiment [15] shares this target. To be noted: at 1 µM.
Experiment [16] has as its target ALK tyrosine kinase receptor (Homo sapiens) (UniProt Q9UM73). To be noted: at 0.1 µM.
Experiment [17] shares this target. To be noted: at 1 µM.
Experiment [18] concerns the target Tyrosine-protein kinase ABL2 (Homo sapiens) (UniProt P42684). To be noted: at 0.1 µM.
For experiment [19] the target is unchanged. To be noted: at 1 µM.
Experiment [20] deals with Tyrosine-protein kinase receptor UFO (Homo sapiens) (UniProt P30530). To be noted: at 0.1 µM.
Sequence of Tyrosine-protein kinase receptor UFO (Homo sapiens) (P30530 whole entry): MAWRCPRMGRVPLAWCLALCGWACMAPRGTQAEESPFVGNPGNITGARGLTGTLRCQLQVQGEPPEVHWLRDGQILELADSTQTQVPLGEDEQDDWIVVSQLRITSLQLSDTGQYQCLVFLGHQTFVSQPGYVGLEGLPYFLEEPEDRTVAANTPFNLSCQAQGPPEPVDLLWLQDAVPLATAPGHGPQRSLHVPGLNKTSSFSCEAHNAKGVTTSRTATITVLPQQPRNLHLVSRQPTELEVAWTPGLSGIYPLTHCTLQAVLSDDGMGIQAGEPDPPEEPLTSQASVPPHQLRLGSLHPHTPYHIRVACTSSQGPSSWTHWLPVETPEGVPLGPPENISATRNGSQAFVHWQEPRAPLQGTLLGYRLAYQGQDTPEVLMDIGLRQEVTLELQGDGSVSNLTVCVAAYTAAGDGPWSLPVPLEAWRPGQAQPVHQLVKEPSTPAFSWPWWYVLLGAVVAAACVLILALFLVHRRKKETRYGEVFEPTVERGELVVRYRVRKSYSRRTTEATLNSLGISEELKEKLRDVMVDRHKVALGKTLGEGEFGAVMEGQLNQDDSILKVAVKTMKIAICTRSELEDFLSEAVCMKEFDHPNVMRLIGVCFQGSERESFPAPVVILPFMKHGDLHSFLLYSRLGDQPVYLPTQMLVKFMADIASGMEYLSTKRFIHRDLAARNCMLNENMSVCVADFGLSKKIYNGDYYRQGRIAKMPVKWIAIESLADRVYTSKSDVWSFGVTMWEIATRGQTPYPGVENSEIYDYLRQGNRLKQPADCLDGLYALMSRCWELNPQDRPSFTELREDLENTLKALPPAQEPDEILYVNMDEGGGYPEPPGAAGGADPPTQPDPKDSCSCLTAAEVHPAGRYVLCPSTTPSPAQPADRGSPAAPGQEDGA

Usually inhibition stands for the change of the read-out against control, counted positive when it falls.

SMILES strings stand for the structures.

Sequence of Serine/threonine-protein kinase PAK 6 (Homo sapiens) (Q9NQU5 whole entry, looked up): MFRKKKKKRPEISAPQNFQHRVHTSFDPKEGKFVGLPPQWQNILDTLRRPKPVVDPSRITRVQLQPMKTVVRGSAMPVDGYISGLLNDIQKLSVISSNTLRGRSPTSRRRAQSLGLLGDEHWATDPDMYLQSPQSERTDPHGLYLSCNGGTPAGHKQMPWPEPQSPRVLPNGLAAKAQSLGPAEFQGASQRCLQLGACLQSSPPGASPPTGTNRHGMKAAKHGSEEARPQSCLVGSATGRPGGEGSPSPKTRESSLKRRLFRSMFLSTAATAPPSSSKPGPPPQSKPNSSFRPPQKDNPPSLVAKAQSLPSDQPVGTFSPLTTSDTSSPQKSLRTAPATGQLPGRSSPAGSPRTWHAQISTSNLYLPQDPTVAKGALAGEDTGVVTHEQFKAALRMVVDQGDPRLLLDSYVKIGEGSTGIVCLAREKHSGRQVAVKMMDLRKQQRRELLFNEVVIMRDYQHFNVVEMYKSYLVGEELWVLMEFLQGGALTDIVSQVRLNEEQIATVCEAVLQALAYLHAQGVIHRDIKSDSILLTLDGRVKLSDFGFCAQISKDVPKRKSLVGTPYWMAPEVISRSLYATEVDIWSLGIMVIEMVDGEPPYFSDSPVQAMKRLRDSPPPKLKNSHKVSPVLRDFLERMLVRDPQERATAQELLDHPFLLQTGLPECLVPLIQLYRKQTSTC
Sequence of Tyrosine-protein kinase ABL2 (Homo sapiens) (P42684 whole entry): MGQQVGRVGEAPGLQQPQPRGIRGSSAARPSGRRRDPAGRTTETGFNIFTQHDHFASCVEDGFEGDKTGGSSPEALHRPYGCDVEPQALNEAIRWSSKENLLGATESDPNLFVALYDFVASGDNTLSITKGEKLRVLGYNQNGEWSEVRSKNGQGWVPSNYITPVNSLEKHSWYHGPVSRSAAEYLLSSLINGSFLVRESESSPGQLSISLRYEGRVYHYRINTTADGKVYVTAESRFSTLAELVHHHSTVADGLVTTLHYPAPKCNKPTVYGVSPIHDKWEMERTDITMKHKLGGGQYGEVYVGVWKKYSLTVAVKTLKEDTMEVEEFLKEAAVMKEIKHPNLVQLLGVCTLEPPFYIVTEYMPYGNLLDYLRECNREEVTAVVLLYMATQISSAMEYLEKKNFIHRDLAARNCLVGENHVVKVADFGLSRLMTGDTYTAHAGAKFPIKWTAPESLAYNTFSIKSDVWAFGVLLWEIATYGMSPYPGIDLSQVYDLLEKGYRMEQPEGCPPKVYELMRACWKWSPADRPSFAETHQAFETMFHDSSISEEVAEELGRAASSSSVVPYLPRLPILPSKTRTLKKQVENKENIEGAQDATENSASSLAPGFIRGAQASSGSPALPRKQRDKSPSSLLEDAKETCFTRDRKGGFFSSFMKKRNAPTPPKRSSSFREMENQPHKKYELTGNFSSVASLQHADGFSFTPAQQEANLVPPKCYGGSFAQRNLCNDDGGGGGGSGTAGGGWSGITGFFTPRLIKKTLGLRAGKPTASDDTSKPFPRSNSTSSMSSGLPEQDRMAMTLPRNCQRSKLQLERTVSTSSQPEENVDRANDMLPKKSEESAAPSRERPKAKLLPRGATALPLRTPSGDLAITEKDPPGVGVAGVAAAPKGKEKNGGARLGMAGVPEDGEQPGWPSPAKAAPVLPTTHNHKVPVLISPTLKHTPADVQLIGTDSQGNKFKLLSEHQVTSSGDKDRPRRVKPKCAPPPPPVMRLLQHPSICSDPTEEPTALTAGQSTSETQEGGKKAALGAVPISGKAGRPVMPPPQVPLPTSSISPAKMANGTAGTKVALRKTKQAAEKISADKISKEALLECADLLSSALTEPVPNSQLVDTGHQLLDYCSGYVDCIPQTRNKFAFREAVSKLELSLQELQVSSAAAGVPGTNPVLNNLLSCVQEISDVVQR
Sequence of ALK tyrosine kinase receptor (Homo sapiens) (Q9UM73 19-1620 limits assumed): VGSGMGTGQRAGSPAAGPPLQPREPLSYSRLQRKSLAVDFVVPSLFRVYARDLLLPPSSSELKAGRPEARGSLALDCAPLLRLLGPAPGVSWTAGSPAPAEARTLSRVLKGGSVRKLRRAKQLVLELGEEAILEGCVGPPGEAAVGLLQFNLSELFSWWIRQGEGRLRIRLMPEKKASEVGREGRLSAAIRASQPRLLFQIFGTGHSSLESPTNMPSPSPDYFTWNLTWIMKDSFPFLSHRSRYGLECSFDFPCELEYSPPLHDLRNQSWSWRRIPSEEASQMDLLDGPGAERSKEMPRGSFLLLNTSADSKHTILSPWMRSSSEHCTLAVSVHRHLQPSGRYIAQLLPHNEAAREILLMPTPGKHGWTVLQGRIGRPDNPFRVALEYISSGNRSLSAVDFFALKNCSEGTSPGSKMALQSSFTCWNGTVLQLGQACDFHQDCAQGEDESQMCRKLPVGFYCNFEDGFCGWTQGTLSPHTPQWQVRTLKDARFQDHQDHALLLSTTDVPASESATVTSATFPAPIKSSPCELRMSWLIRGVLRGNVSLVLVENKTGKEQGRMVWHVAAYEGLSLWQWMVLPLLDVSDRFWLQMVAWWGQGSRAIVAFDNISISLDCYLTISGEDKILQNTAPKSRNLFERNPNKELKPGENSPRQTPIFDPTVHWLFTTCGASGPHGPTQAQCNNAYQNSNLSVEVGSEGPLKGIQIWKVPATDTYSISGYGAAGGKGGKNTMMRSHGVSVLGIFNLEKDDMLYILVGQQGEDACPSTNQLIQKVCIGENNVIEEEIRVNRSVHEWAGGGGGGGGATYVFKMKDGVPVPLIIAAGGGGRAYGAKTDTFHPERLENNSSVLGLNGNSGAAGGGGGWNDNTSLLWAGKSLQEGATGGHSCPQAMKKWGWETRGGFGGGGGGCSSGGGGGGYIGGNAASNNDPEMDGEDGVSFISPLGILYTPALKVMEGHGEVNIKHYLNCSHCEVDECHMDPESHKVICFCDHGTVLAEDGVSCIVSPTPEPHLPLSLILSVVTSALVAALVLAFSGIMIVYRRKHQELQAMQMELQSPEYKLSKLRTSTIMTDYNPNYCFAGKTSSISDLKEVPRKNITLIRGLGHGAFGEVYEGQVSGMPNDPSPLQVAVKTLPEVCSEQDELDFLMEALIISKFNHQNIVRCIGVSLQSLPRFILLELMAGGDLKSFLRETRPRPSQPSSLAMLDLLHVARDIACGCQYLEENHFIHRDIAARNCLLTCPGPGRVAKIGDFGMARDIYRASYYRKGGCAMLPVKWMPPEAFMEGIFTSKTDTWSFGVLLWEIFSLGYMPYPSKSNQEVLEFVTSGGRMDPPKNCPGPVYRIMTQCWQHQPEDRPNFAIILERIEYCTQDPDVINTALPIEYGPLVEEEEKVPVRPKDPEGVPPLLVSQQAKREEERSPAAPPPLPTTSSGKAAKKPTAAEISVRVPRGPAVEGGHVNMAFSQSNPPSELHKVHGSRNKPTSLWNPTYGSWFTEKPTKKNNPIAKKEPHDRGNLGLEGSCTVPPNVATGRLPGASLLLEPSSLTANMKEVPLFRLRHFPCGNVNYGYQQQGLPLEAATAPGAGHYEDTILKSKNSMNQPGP

As to `CC(C)COC(=O)c1ccc2c(c1)/C(=C/Nc1ccc(S(N)(=O)=O)cc1)C(=O)N2`, the inhibition amounted to 0.35% in [1]; 1.63% in [2]; 21.7% in experiment [3]; 4.36% in experiment [4]; 26.6% in experiment [5]; 4.24% in experiment [6]. The inhibition was found to be 33.2% in [7]; 3.65% in experiment [8]; 28.9% in experiment [9]; 5.23% in [10]; 43.4% in experiment [11]; 4.12% in experiment [12]. Also, the inhibition in [13] was 28.8%; in [14] it was 1.58%; in experiment [15], 36.3%; in experiment [16], -0.71%; in [17], 4.93%; in [18] it was 3.59%. The figures for the inhibition in experiment [19] and in experiment [20] were 20.4% and 1.97%, respectively.

As to `Fc1ccc(-c2nn3ncccc3c2-c2ccnc(Nc3ccc4c(c3)OCCO4)n2)cc1`, the inhibition was -1.03% in experiment [1]; 10.2% in experiment [2]; 40.9% in experiment [3]; 25.5% in [4]; 69.9% in [5]; 38.6% in experiment [6]. For the same compound, the inhibition was found to be 81% in experiment [7]; 31% in experiment [8]; 75.2% in experiment [9]; 14.1% in [10]; 53.4% in experiment [11]; 29.3% in experiment [12]. The inhibition in experiment [13] is 72.2%; in experiment [14], 11.8%; in [15], 62.6%; in [16] it was 4.64%; in experiment [17], 7.86%; in experiment [18], 10.4%. Moreover, the results for the inhibition in experiment [19] and in [20] were 56.1% and -9.81%, respectively.

For `c1cc(-c2cnn3nc(N4CCOCC4)ccc23)nc(NC2CC2)n1`, the inhibition in [1] stood at 6.8%; in [2], 2.12%; in experiment [3], 3.25%; in experiment [4], 3.02%; in [5], 5.18%; in [6] it was 3.02%. Also, the inhibition is 4.81% in experiment [7]; 2.61% in experiment [8]; 6.62% in experiment [9]; 2.17% in [10]; 2.55% in [11]; 3.63% in experiment [12]. For the same compound, the inhibition in [13] was found to be 6.41%; in experiment [14], 3.71%; in experiment [15] it was 13.7%; in [16], 2.05%; in experiment [17], 9.86%; in [18] it was 3.73%. Further, the inhibition in experiment [19] is 9.11%; in experiment [20] it was -3.58%.

On to `COC(=O)c1sc(-n2cnc3cc(OC)c(OC)cc32)cc1OCc1ccccc1C(F)(F)F`, for which the inhibition in [1] amounted to 0.71%; in [2], 6.91%; in experiment [3], 22.7%; in experiment [4] it was 5.82%; in experiment [5], 18.2%; in [6], 4.03%. For the same compound, the inhibition came out at 16.2% in experiment [7]; 6.05% in [8]; 18.9% in [9]; 2.67% in [10]; 4.91% in experiment [11]; 6.46% in experiment [12]. For the same compound, the inhibition in experiment [13] was 21.6%; in experiment [14], 3.86%; in experiment [15], 12.3%; in experiment [16], 3.59%; in [17], 12.4%; in [18], 3.44%. Moreover, the inhibition was 5.92% in experiment [19] and -8.88% in experiment [20].

As to `COc1ccc2[nH]c3c4[nH]c5ccc(OC)cc5c4c4c(c3c2c1)C(=O)NC4=O`, the inhibition in experiment [1] is -0.34%; in [2] it was 7.87%; in experiment [3], 36.1%; in experiment [4], 10.7%; in [5], 45.3%; in [6], 10.1%. Also, the inhibition in experiment [7] turned out to be 47.7%; in experiment [8], 29.6%; in experiment [9] it was 72.5%; in experiment [10], 9.34%; in experiment [11], 33.7%; in [12] it was 15.4%. Moreover, the inhibition in experiment [13] came out at 52.3%; in experiment [14], 6.32%; in [15], 34%; in experiment [16], 13.8%; in experiment [17] it was 58.3%; in experiment [18] it was 3.1%. Besides, the inhibition turned out to be 12.1% in experiment [19] and 11% in [20].

Turning to `CN1CCC(n2cnc(-c3ccc(F)cc3)c2-c2ccnc(Nc3ccccc3)n2)CC1`, the inhibition is -6.61% in experiment [1]; 2.58% in experiment [2]; 4.56% in [3]; 4.83% in [4]; 13.6% in [5]; 0.84% in experiment [6]. In addition, the inhibition in experiment [7] is 10.2%; in experiment [8], 3.66%; in experiment [9], 9.15%; in experiment [10], 1.45%; in [11], 4.98%; in [12], 3.47%. Moreover, the inhibition in experiment [13] worked out at 9.91%; in [14], 1.69%; in experiment [15], 11%; in [16] it was 1.58%; in experiment [17], 2.39%; in experiment [18], 3.42%. For the same compound, the inhibition is 10.2% in experiment [19] and -2.82% in experiment [20].

As to `Nc1ncc(-c2cccc(S(N)(=O)=O)c2)c2scc(-c3ccc(F)c(Cl)c3)c12`, the inhibition in experiment [1] was -1.87%; in [2], 35.4%; in experiment [3], 84.7%; in [4], 69.4%; in [5] it was 93.5%; in [6], 64.2%. For the same compound, the inhibition in [7] came out at 93.9%; in experiment [8], 55.3%; in experiment [9], 91.4%; in [10], 5.83%; in [11], 35%; in [12], 62.6%. The inhibition in [13] is 92.4%; in [14], 60.5%; in [15] it was 87.6%; in experiment [16] it was 4.32%; in [17], 13.8%; in experiment [18] it was 35.4%. In addition, the figures for the inhibition in [19] and in [20] were 78.4% and -4.87%, respectively.

Consider `COC(=O)Nc1nc2ccc(Oc3ccc(NC(=O)Nc4cccc(Cl)c4)cc3)cc2[nH]1`, for which the inhibition was -1.03% in experiment [1]; 3.36% in [2]; 8.54% in [3]; 15.3% in experiment [4]; 40.9% in [5]; 37.5% in experiment [6]. The inhibition in experiment [7] stood at 56.3%; in [8], 35.7%; in experiment [9], 59.7%; in [10] it was 23.3%; in [11] it was 42.4%; in [12] it was 7.43%. Moreover, the inhibition stood at 22% in experiment [13]; 6.59% in experiment [14]; 13.3% in experiment [15]; 1.45% in experiment [16]; 2.26% in experiment [17]; 12.3% in [18]. Further, the inhibition is 28.8% in experiment [19] and -5.74% in experiment [20].

In the case of `COc1cc2ncn(-c3cc(OCc4ccccc4C(F)(F)F)c(C(=O)N(C)C)s3)c2cc1OC`, the inhibition is -4.14% in experiment [1]; 1.36% in experiment [2]; 9.93% in experiment [3]; 2.27% in [4]; 16.3% in experiment [5]; 1.09% in experiment [6]. Further, the inhibition in [7] is 14.9%; in [8] it was 2.35%; in experiment [9] it was 13.2%; in experiment [10], -0.89%; in [11], 1.37%; in experiment [12] it was 1.14%. Also, the inhibition in experiment [13] is 17.4%; in experiment [14], 2.99%; in experiment [15], 18.7%; in experiment [16], 0.27%; in experiment [17] it was 0.78%; in experiment [18], 4.85%. The inhibition in experiment [19] is 11.8%; in experiment [20], -0.33%.

In the case of `FC(F)(F)c1cccc(-c2nn3ncccc3c2-c2ccnc(Nc3ccc4c(c3)OCCO4)n2)c1`, the inhibition was -1.75% in [1]; 3.04% in [2]; 9.11% in experiment [3]; 6.97% in experiment [4]; 36.6% in [5]; 10.1% in [6]. Besides, the inhibition in [7] came out at 50%; in [8], 9.57%; in [9], 45.2%; in experiment [10] it was 10.1%; in experiment [11] it was 32.5%; in experiment [12], 5.94%. For the same compound, the inhibition is 30.6% in experiment [13]; 3.95% in experiment [14]; 30.4% in experiment [15]; 2.44% in [16]; 3.89% in experiment [17]; 4.21% in [18]. Besides, the values for the inhibition in experiment [19] and in experiment [20] were 32.1% and -5.2%, respectively.

Consider `COc1ccc2c(-c3ccnc(Nc4cccc(OC(F)(F)F)c4)n3)cnn2n1`, for which the inhibition in experiment [1] was 6.82%; in experiment [2] it was 3.39%; in experiment [3] it was 4.4%; in experiment [4], 3.04%; in [5], 15.7%; in experiment [6], 1.37%. The inhibition in experiment [7] is 11.9%; in experiment [8] it was 4.44%; in experiment [9], 9.67%; in experiment [10] it was 0.99%; in experiment [11], 6.33%; in experiment [12], 4.09%. The inhibition in [13] came to 8.45%; in [14], 4.8%; in experiment [15], 17%; in experiment [16] it was 2.4%; in [17], 5.73%; in experiment [18] it was 4.05%. For the same compound, the inhibition was 19.1% in [19] and -4.17% in experiment [20].

Consider `CN1CCC(n2cnc(-c3ccc(F)cc3)c2-c2ccnc(N)n2)CC1`, for which the inhibition in experiment [1] was -6%; in experiment [2] it was 3.04%; in [3] it was 7%; in experiment [4], 2.82%; in experiment [5] it was 11.9%; in experiment [6], -0.15%. The inhibition in experiment [7] is 7.75%; in [8], 2.65%; in [9] it was 6.83%; in experiment [10] it was 1.94%; in [11], 5.74%; in experiment [12], 1.88%. Besides, the inhibition was 8.15% in experiment [13]; 2.31% in [14]; 8.97% in [15]; 1.26% in experiment [16]; 4.21% in experiment [17]; 2.89% in experiment [18]. Also, the inhibition in experiment [19] was 7.64%; in experiment [20] it was -3.77%.

As for `COc1cc(N2CCN(C(C)C)CC2)ccc1Nc1nc(Nc2ccc(F)cc2C(N)=O)c2cc[nH]c2n1`, the inhibition in experiment [1] was 3.58%; in experiment [2], -0.24%; in experiment [3], 1.64%; in [4] it was 1.72%; in experiment [5], 2.38%; in [6], 1.19%. Besides, the inhibition in [7] is 2.15%; in [8], 1.11%; in [9] it was 2.74%; in experiment [10] it was -0.7%; in [11], 7.02%; in experiment [12], 0.29%. Besides, the inhibition in experiment [13] is 1.6%; in experiment [14], 3.76%; in experiment [15], 3.4%; in experiment [16] it was 88.3%; in experiment [17] it was 88.8%; in [18], -0.12%. For the same compound, the values for the inhibition in [19] and in [20] were 2.78% and 3.89%, respectively.
